The values that follow come from PubChem BioAssay AID463 (The Scripps Research Institute Molecular Screening Center, 2006).

The whole screen tested about 56,000 compounds, of which about 710 (1.3%) were called active.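 The calls were made as follows: active = inhibition above the mean inhibition of all tested compounds plus 3 SD (cut at about 28% in these data); inactive = the rest.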 The list comes from a sample in which actives are over-represented; it also holds similar structures and randomly drawn compounds.

This assay can be described thus: Jurkat cell viability reduction – Jurkat E6.1, 60K MLSMR library, cytotoxicity control, primary screen (AID 463). The following applies: Jurkat E6.1 viability, ATP luminescence, 48 h; at 4 µM; hits give high values.
Regarding `O=C(Nc1cccc(F)c1)c1ccc(S(=O)(=O)N2CCCC2)cc1`, the inhibition (usually the change of the read-out against control, counted positive when it falls) is 1.7% (inactive).
Then `O=C(O)c1ccc(F)c(S(=O)(=O)Nc2ccccc2)c1`, with 6.8% (inactive).
Then `Cc1ccc2[nH]c(=O)c(COC(=O)c3ccccn3)cc2c1`, with -6.3% (inactive).
Consider `CN(C)c1nc(N)nc(CSc2nnnn2-c2cccc3ccccc23)n1`, for which the inhibition was 66.2% (active).
To `COc1ccc(C(=O)Nc2ccc3c(c2)OCO3)cc1OC` belongs 16.3% (inactive); to `Cc1cc(N(C)C)cc(C)[n+]1[O-]`, -7.1% (inactive); to `O=C(CSc1nnc(-c2ccco2)n1-c1ccccc1)NCCc1ccccc1`, 0.2% (inactive).
Then `COc1cc(N=Cc2c(O)[nH]c3ccccc23)cc(OC)c1OC`, with 63% (active).
Take `Cc1ccc(N(CC(O)CN2CCCC2)S(=O)(=O)c2ccccc2)cc1` (configuration not stated): the inhibition is 2.6% (inactive).
To `COc1c(C)cccc1C(=O)Nc1cc(Cl)ccc1N1CCOCC1` belongs -1% (inactive); to `CCOC(=O)CSc1nnc(CNc2nc(-c3ccccc3)cs2)n1C`, 0% (inactive); to `Cc1cc(C)cc(N(CC(=O)Nc2c(C)n(C)n(-c3ccccc3)c2=O)S(C)(=O)=O)c1`, -5.2% (inactive).
Then `CCCCC(=O)Nc1ccc(C(=O)NCCCn2ccnc2)cc1`, with 57% (active).
In the case of `Cc1nc(CNS(=O)(=O)c2ccc(Oc3ccccc3)cc2)cs1`, the inhibition was 35.6% (active).
To `Nc1nonc1-c1nc2ccccc2n1Cc1ccc(F)cc1` belongs 20.3% (inactive).
Consider `Cn1c(=O)[nH]c(=O)c2c1nc(CN1CCN(c3ccccc3F)CC1)n2CCc1ccccc1`, for which the inhibition was 0% (inactive).
For the compound `COc1ccccc1N1CCN(C(=O)CN(Cc2ccc(Cl)cc2)S(C)(=O)=O)CC1`, the inhibition is 9.3% (inactive).
Regarding `O=C(Nc1nc(-c2ccc3c(c2)OCO3)cs1)c1ccncc1`, the inhibition was 44% (active).
Then `CCC(=NC1CC(C)(C)NC(C)(C)C1)C1=C(O)CC(C)(C)CC1=O`, with -4.2% (inactive).
Then `CCOC(=O)c1cnc(-n2nc(C)cc2C)nc1Nc1cccc(C(C)=O)c1`, with 2.3% (inactive); and `CC(C)Cc1cc(C(=O)NCCc2ccccc2)no1`, with 6% (inactive); and `CCOc1ccc2nc(SC(CC)C(=O)Nc3cc(C)on3)sc2c1` (configuration not stated), with 1% (inactive).
To `O=C(Oc1cccnc1)c1cc2ccccc2oc1=O` belongs 4.5% (inactive); to `COc1ccc(NS(=O)(=O)c2ccc(NC(C)=O)cc2)cc1OC`, 31.3% (active); to `Cc1ccc(C2c3c(oc4ccc(C)cc4c3=O)C(=O)N2CCCN2CCOCC2)cc1` (configuration not stated), 3.9% (inactive).
In the case of `COc1cc(C2C(C#N)=C(C)NC3=C2C(=O)CC(C)(C)C3)ccc1O` (configuration not stated), the inhibition was 5% (inactive).
Regarding `O=C1CCCN1CCCNc1ncnc2c1[nH]c1ccccc12`, the inhibition is 2.2% (inactive).
Take `CC(C)Oc1ccc(C(=O)Nc2cc(=O)n(C)c(=O)n2C)cc1`: the inhibition is 2.6% (inactive).
Then `C=CCn1cnc2scc(-c3ccccc3)c2c1=O`, with -3% (inactive); and `CN1CCN(c2ccc(NC(=O)COc3ccc(Cl)cc3Cl)cc2)CC1`, with -0.1% (inactive).
To `Cc1nnc(SCc2ccc(C(=O)c3ccc(Cl)cc3)o2)n1-c1ccccc1` belongs 2.9% (inactive); to `O=S(=O)(c1cccc(S(=O)(=O)N2CCC(n3nnc4ccccc43)CC2)c1)N1CCCCC1`, 0.6% (inactive); to `CN(C)CCCn1c(N)c(C#N)c2nc(C#N)c(C#N)nc21`, 1.9% (inactive).
To `Cc1cc(C(=O)OCC(=O)NCc2ccco2)c(C)n1-c1ccccc1` belongs 75.4% (active); to `CCOC(=O)C1=C(C)NC(C)=C(C(=O)OCC)C1C1=COCCO1`, -5.9% (inactive).
For the compound `O=C(Nc1ccc(S(=O)(=O)N2CCCC2)cc1Cl)C1=COCCO1`, the inhibition is 10.5% (inactive).
For `COc1ccc(Cn2nnc3c(=O)[nH]c(C4CCN(C(=O)c5ccccc5Cl)CC4)nc32)cc1`, the inhibition was -2.8% (inactive).
Then `CCOc1cc(CN2CCN(C(=O)CC(C)C)CC2)ccc1OC`, with -0.1% (inactive); and `CCCCN=C(N)/C(C(=O)OCC)=C(\O)c1ccc(OC)cc1`, with -0.7% (inactive); and `Cc1cc(Nc2cccc(C)c2C)n2ncnc2n1`, with 2.2% (inactive).
Take `CCOc1cccc(-n2nnnc2-c2ccc(OC)cc2)c1`: the inhibition is 86.8% (active).
As for `CS(=O)(=O)N1CCN(C(=O)c2cc3ccccc3oc2=O)CC1`, the inhibition is -5.4% (inactive).
For the compound `COc1ccc(N2C(=O)C3CCCN3C2c2cccs2)cc1` (configuration not stated), the inhibition is -7.9% (inactive).
To `O=C(Cn1cnc2c(cnn2-c2ccc(F)cc2)c1=O)NCCc1ccccc1` belongs -3% (inactive).
Then `CCCc1[nH]nc2c1C(c1ccc(OC(=O)c3ccco3)cc1)C(C#N)=C(N)O2` (configuration not stated), with 0.7% (inactive); and `O=C(CSc1nnc(-c2cccs2)n1-c1ccccc1)NCc1ccco1`, with -1.7% (inactive).
For `CCOc1cccc(-c2nnc3sc(COc4ccc(OC)cc4)nn23)c1`, the inhibition is -3% (inactive).
Take `CCOc1ccccc1C(=O)NCCCn1ccnc1`: the inhibition is 9.7% (inactive).
Then `C=C(C)COc1ccc(-c2n[nH]c(C)c2-c2ccccc2)c(O)c1`, with 22.9% (inactive); and `COc1ccc(C)c(Cn2c(-c3nonc3N)nc3ccccc32)c1`, with 75.3% (active); and `CCOc1cc(-c2noc(CCC(=O)N3CCOCC3)n2)ccc1OC`, with -6.2% (inactive).
To `O=C(CC1N=C2c3ccccc3N=C(SCc3ccccc3Cl)N2C1=O)NCc1ccco1` (configuration not stated) belongs 8% (inactive).
